High-throughput results as filed in PubChem.
The entries come from a sample that favours hits as a whole.
Lassa entry inh = qHTS for Inhibitors of binding or entry into cells for Lassa Virus; Lassa virus pseudotype entry inhibition, cell reporter; Potency, µM (titrated, usually from 37.9 µM), hits mostly inhibitors; 300,000 compounds, 1.2% hits; AID 540256, 2011; calls by dose curve; tested in HEK293 cells; also: nearly all actives have a fitted effect of over 50% in size
Vaccinia Venus = qHTS for Stage-Specific Inhibitors of Vaccinia Orthopoxvirus: Venus Reporter Primary qHTS | Potency, µM (top dose mostly 36.5 µM), actives largely listed as inhibitors | 330,000 compounds, 0.46% hits | Vaccinia virus Venus reporter expression, fluorescence; calls by dose curve; tested in A549 cells; also: nearly all actives have a fitted effect of over 30% in size
Vaccinia mCherry = qHTS for Stage-Specific Inhibitors of Vaccinia Orthopoxvirus: mCherry Reporter Primary qHTS. Potency, µM (doses to about 36.5 µM), most hits filed as inhibitors. 310,000 compounds, 0.63% hits. Vaccinia virus mCherry reporter infection, fluorescence; calls by dose curve; tested in A549 cells; also: nearly all actives have a fitted effect of over 35% in size
Shiga inhibitor = A qHTS for Small Molecule Inhibitors of Shiga Toxin; inhibition, % at 38.7 µM; AID 2315, 2010; Vero cells, Shiga toxin protein synthesis inhibition reporter; 290,000 compounds, 9.2% hits; in the data active = inhibition mostly above about 28%, no sharp cut-off; inactive = mostly below about 43%
Marburg entry inh = qHTS for inhibitors of binding or entry into cells for Marburg Virus. Potency, µM (series often up to 37.8 µM), usual class: inhibitors. 300,000 compounds, 1.8% hits. AID 540276, 2011. Marburg virus pseudotyped entry inhibition, cell reporter; calls by dose curve; tested in HEK293 cells
CHX counter = Cycloheximide Counterscreen for Small Molecule Inhibitors of Shiga Toxin; cell reporter, cycloheximide protein synthesis inhibition counterscreen; AID 2314, 2010; max response, %; 300,000 compounds, 12% hits; in the data active = max response mostly above about 13%, no sharp cut-off; inactive = mostly below about 14%; also: read at 38.3 µM for the half of the compounds with a filed dose
A number is an active result; i = inactive; ? = inconclusive; nt = no result shown; + = active, no number; [ ] = dose if it differs, or a comment.

SMILES | Lassa entry inh | Vaccinia Venus | Vaccinia mCherry | Shiga inhibitor | Marburg entry inh | CHX counter
CC(=O)c1ccc(NC(=O)CSCCO)cc1 | i | nt | nt | 81 | i | 21
CC(C)(C)c1csc(NC(=O)c2ccc(Br)o2)n1 | nt | nt | nt | 99 | nt | 47
CCOC(=O)C12CC1/C(=N\O)c1ccccc1O2 (stereo not drawn) | nt | i | i | nt | nt | nt
COC(=O)Nc1ccc(OCc2ccccc2)cc1 | ? | i | i | 72 | ? | 60
O=C(Nc1ccc2sccc2c1)c1cccc(N2C(=O)CCC2=O)c1 | i | i | i | 91.7 | i | 37.2
CC1(C(=O)OCC(=O)NCc2ccc(Cl)cc2)CC1(Cl)Cl (stereo not drawn) | i | i | i | nt | i | nt
Cc1oc(-c2cccc(Cl)c2)nc1CN(C)C1CCOC1 (stereo not drawn) | i | i | i | i | i | i
COc1ccc(-c2cc(C3CCN(CC(O)C(F)(F)F)CC3)[nH]n2)cc1 (stereo not drawn) | nt | nt | nt | i | nt | i
Cc1ccc(C(NC(=O)Cc2cccs2)C(=O)Nc2ccc(C(C)C)cc2)cc1 (stereo not drawn) | i | i | i | nt | i | nt
CC(C)(C)c1ccc(OCCC(=O)OCC(=O)N2c3ccccc3NC(=O)C2(C)C)cc1 | i | i | i | nt | i | nt
CCOC(=O)C(/C(C)=N/NC(=O)C1CC1c1ccccc1)C(C)C (stereo not drawn) | 2.1µM | i | i | i | i | i
COc1ccc(S(=O)(=O)Nc2ccc(F)cc2)cc1N(C)S(=O)(=O)c1ccc(Cl)cc1 | ? | ? | ? | i | 21µM | i
CN(C)CCCN(Cc1cc2cc3c(cc2[nH]c1=O)OCO3)C(=S)Nc1cccc(Cl)c1 | ? | i | i | i | ? | i
CCN(CC)S(=O)(=O)c1ccc2c(c1)N(CC(=O)NCc1ccccc1)C(=O)C1CCCCN21 (stereo not drawn) | ? | i | i | nt | nt | nt
O=C(/C=C\Nc1cccc(F)c1)c1cccs1 | 11.2µM | i | i | 42.1 | ? | 39.6
O=C(c1cccc(-c2nnc(-c3ccccc3)o2)c1)N1CCCCCC1 | i | nt | nt | 102.1 | ? | 36.5
CN(C)C1CCN(CCCOc2ccc(-c3ccc(C#N)cc3)cc2)C1 (stereo not drawn) | nt | nt | nt | i | nt | 30.7
COC(=O)c1ccc(N2CCN(c3ccccc3)CC2)nc1 | nt | nt | nt | 45 | nt | 25
Cc1ccc(NC(=O)c2ccc(OC(=O)c3cc4ccccc4o3)cc2)cc1 | i | i | i | 81 | i | 40
Cc1ccccc1NC(=O)c1ccc2nc(N3CCOCC3)sc2c1 | nt | i | i | 38.1 | nt | 27.9
CCc1cc2cc3c(cc2nc1SCC(=O)Nc1cc(C)on1)OCO3 | i | i | i | i | ? | i
C/C(=N\OCc1nc2ccccc2c(=O)n1/N=C/c1cc(C)cc([N+](=O)[O-])c1O)c1ccccc1 | nt | nt | nt | i | nt | 21
O=C(Nc1ccccc1-c1nc2ccccc2s1)c1ccco1 | i | i | i | 105.9 | i | 38.6
Cc1nnc2n(-c3ccccc3)c(=O)c3c4c(sc3n12)COC(C(C)C)C4 (stereo not drawn) | i | i | i | i | i | i
O=C1c2ccccc2S(=O)(=O)c2cc(C(=O)N3CCC(C(=O)N4CCCCC4)CC3)ccc21 | nt | 1.4µM | ? | nt | nt | nt
SMILES | Lassa entry inh | Vaccinia Venus | Vaccinia mCherry | Shiga inhibitor | Marburg entry inh | CHX counter
Nc1nc(-c2ccccc2)c(-c2ccc([N+](=O)[O-])cc2)s1 | nt | ? | 22.4µM | i | nt | i
O=C(CS(=O)(=O)c1ccccc1)Nc1nc2ccccc2s1 | nt | nt | nt | i | nt | 25
CCC(SC1=NCCS1)C(=O)Nc1ccc(S(N)(=O)=O)cc1 (stereo not drawn) | i | i | i | i | i | i
CC(C)C[C@H]1CN(CCCC[C@@H]2CNC(=O)C(=O)N2Cc2ccccc2)C(=O)C(=O)N1Cc1ccccc1 | nt | i | i | nt | nt | nt
COc1ccccc1NC(=O)CSc1nnc2c(n1)[nH]c1ccccc12 | 11.2µM | i | i | nt | i | nt
O=[N+]([O-])c1ccc(N=NNc2ccccc2)cc1 | i | nt | nt | 185 | i | 64
N#Cc1nc(-c2ccc(OCc3ccccc3Cl)cc2)oc1N1CCC(C(N)=O)CC1 | nt | i | i | nt | nt | nt
COc1ccccc1Oc1ccc(-c2cnc3ccccc3n2)cc1[N+](=O)[O-] | ? | i | ? | 73 | ? | 62
CC[C@H](C)[C@H](NC(=O)[C@H](Cc1ccc(O)cc1)NC(=O)[C@H](Cc1cnc[nH]1)NC(=O)[C@H](CCCNC(=N)N)NC(=O)[C@H](CC(C)C)NC(=O)[C@H](C)NC(=O)[C@H](CO)NC(=O)[C@H](Cc1ccc(O)cc1)NC(=O)[C@H](Cc1ccc(O)cc1)NC(=O)[C@H](CCCNC(=N)N)NC(=O)[C@H](C)NC(=O)[C@H](CC(C)C)NC(=O)[C@H](CC(=O)O)NC(=O)[C@H](CCC(=O)O)NC(=O)[C@H](C)NC(=O)[C@@H]1CCCN1C(=O)[C@H](C)NC(=O)[C@H](CC(=O)O)NC(=O)[C@H](CCC(=O)O)NC(=O)CNC(=O)[C@@H]1CCCN1C(=O)[C@H](CC(N)=O)NC(=O)[C@H](CC(=O)O)NC(=O)[C@@H]1CCCN1C(=O)[C@H](CCCCN)NC(=O)[C@H](CO)NC(=O)[C@@H]1CCCN1C(=O)[C@@H](N)Cc1ccc(O)cc1)C(=O)N[C@@H](CC(N)=O)C(=O)N[C@@H](CC(C)C)C(=O)N[C@H](C(=O)N[C@H](C(=O)N[C@@H](CCCNC(=N)N)C(=O)N[C@@H](CCC(N)=O)C(=O)N[C@@H](CCCNC(=N)N)C(=O)N[C@@H](Cc1ccc(O)cc1)C(N)=O)[C@@H](C)O)[C@@H](C)CC | nt | nt | nt | i | nt | i
CC1CCc2nn(CC(=O)Nc3cccc(C(F)(F)F)c3)c(=O)cc2C1 (stereo not drawn) | i | i | i | nt | nt | nt
COc1cccc(-c2cc(C(=O)Nc3cccnc3)no2)c1 | i | ? | ? | 80 | ? | 31
Cc1ccc(-c2nc3ccccc3o2)cc1NC(=O)COc1ccccc1C | nt | i | i | nt | nt | nt
CC(C)(C)c1ccc(C(=O)NC(=S)Nc2nc3c(s2)CCCC3)cc1 | ? | i | i | 113 | 1.3µM | 69
CCc1ccc(OCC(=O)Nc2ncn[nH]2)c(Br)c1 | i | i | i | nt | ? | nt
CCn1nc(C)c(CNC(=O)Nc2ccc3c(c2)OCO3)c1C | i | i | i | i | i | 45.3
COc1ccc(-c2cccc3c2OC(CNC(=O)c2ccc4c(c2)OCO4)C3)nn1 (stereo not drawn) | nt | i | i | nt | nt | nt
CCOc1ccc(C(C(=O)NC2CCCC2)N(CCCO)C(=O)c2ccc(-c3ccccc3)[nH]2)cc1 (stereo not drawn) | nt | i | i | 60 | nt | i
COc1ccc(CNC(=O)C2CCN(C(=O)c3csc(Nc4ccc(C)cc4)n3)CC2)cc1 | nt | i | ? | i | ? | i
Cn1ncc(N=Cc2c(O)ccc3ccccc23)c1C(=O)Nc1cccc(Cl)c1 | ? | i | ? | i | 18µM | i
Cn1c(O)c(N=Nc2ccc(F)cc2)c2ccccc21 | ? | i | ? | i | i | 39.8
CC(Oc1ccc(Cl)cc1Cl)c1nc(-c2ccccn2)no1 (stereo not drawn) | i | i | i | 97 | i | 36
Cc1ccc(SCc2nc(-c3ccccn3)no2)cc1 | i | i | nt | 69 | i | 25
CC(=O)Nc1ccc(C=CC=Cc2cccc([N+](=O)[O-])c2)cc1 | ? | i | ? | nt | ? | nt
CC(=O)Nc1ccc(NC(=O)Nc2ccc3c(c2)N(C)C(=O)CS3)cc1 | i | i | i | i | ? | i
COc1cc(CC(=O)Nc2nc(-c3ccccc3)c(C(C)=O)s2)cc(OC)c1OC | ? | i | i | i | i | i
SMILES | Lassa entry inh | Vaccinia Venus | Vaccinia mCherry | Shiga inhibitor | Marburg entry inh | CHX counter
Cc1cc(C)nc(N/N=C/c2ccccc2)n1 | i | nt | nt | i | i | i
O=c1c2c(nc3cc(-c4ccccc4)[nH]n13)CCS2 | i | i | i | 75 | ? | 43
CC(=O)Nc1ccc(N=c2cc([N+](=O)[O-])cc(Cl)n2O)cc1 | ? | ? | 8.91µM | i | ? | i
O=C(Nc1ccc2c(c1)CCC2)c1cccc(F)c1 | ? | i | i | 113 | ? | 75
CN(C)c1ccc(C(CNC(=O)c2ccc(C(C)(C)C)cc2)N2CCOCC2)cc1 (stereo not drawn) | ? | i | i | nt | nt | nt
CCCCNc1ncnc2c1cnn2-c1ccccc1 | ? | ? | nt | 92 | 10µM | 61
CCOc1ccccc1C(=O)Nc1ccc2nc(N3CCN(c4ncccn4)CC3)cc(C)c2c1 | ? | nt | nt | nt | 13µM | nt
COc1ccc(NC(C)=O)cc1NC(=O)CSc1nnc(-c2ccncc2)n1C | i | nt | nt | i | i | i
C(=C\c1ccnc2ccccc12)/c1ccccc1 | nt | i | i | nt | nt | nt
CCN1CCc2c(sc(NC(=O)C3COc4ccccc4O3)c2C(N)=O)C1 (stereo not drawn) | i | ? | i | i | i | 19.0
COCCC(=O)N1CCC(Oc2ccc(C(=O)N(C)CCCC3CCCC3)cc2)CC1 | nt | nt | nt | 57 | nt | 26
